# From PubChem BioAssay
# 12-LOX inh: Primary qHTS assay for inhibitors of human arachidonate 12S-lipoxygenase (ALOX12): Round 2 | 580,000 compounds, 1.1% hits | Polyunsaturated fatty acid lipoxygenase ALOX12 (Homo sapiens), P18054 | purified 12hLO, xylenol orange hydroperoxide absorbance | AID 1671190, 2021 | Potency, µM (highest dose often 108 µM), most hits filed as inhibitors
# Target sequence (P18054 whole entry, looked up): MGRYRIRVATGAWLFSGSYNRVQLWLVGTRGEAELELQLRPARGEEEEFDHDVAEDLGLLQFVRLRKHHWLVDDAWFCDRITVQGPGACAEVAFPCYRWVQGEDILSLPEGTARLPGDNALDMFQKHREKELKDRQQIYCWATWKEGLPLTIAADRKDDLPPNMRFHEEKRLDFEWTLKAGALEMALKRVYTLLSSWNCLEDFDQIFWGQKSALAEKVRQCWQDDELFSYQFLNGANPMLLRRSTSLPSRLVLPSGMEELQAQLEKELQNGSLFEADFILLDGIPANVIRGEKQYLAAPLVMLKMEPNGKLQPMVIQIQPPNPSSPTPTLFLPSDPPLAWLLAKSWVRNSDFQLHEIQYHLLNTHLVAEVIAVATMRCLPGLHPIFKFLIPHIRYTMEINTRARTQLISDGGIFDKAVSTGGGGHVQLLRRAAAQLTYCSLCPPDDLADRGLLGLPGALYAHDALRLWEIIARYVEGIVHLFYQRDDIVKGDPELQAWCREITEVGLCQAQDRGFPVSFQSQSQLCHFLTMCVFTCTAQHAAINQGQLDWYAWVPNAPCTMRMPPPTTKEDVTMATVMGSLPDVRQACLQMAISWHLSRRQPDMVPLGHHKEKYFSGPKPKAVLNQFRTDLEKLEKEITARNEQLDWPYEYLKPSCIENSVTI
#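 Purified human 12hLO at 150 nM in 25 mM Hepes, 0.01% Triton X-100, pH 7.0, preincubated 15 min at room temperature with compound. Reaction started with 40 uM arachidonic acid, 30 min at room temperature. Hydroperoxide measured by Fe-xylenol orange, 573/405 nm absorbance ratio.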
# TDP1 cell CPT: qHTS for Inhibitors of human tyrosyl-DNA phosphodiesterase 1 (TDP1): qHTS in cells in presence of CPT. chicken DT40 Tdp1-/-;hTDP1 cells + 20 nM CPT, ATP luminescence, 48 h. Potency, µM (titrated, usually from 46.2 µM), hits mostly inhibitors. 420,000 compounds, 12% hits. AID 686979, 2013; further: nearly all actives have a fitted effect of over 55% in size
#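 Chicken DT40 Tdp1-/- cells complemented with human TDP1, 400 cells/well, exposed to compounds plus 20 nM camptothecin for at least 48 h at 37 C; viability read as ATP content by CellTiter-Glo luminescence.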
# ELG1 DNA repair: qHTS screen for small molecules that inhibit ELG1-dependent DNA repair in human embryonic kidney (HEK293T) cells expressing luciferase-tagged ELG1; HEK293T ELG1-luciferase reporter, luminescence, 16 h; DNA damage induced by 5-fluorouridine; Potency, µM (titrated, usually from 46.1 µM), hits mostly inhibitors; 330,000 compounds, 2.3% hits; AID 504467, 2011; further: nearly all actives have a fitted effect of over 55% in size
#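 Overnight (16 hr) co-exposure of 2,000 cells/well to 5-fluorouridine and compound at 37 °C preceded detection. Luciferase was quantified via ONE-Glo luminescence; loss of signal denotes inhibition.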
# Gal4-VP16 FLuc: VP16 counterscreen qHTS for inhibitors of ROR gamma transcriptional activity. Drosophila S2 Gal4-VP16 UAS-luciferase, luminescence, 20 h. Potency, µM (titrated, usually from 53.6 µM), usual class: inhibitors. 310,000 compounds, 3.5% hits. AID 2546, 2010;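 further: Gal4-VP16 expression switched on by copper sulfate through the metallothionein promoter; nearly all actives have a fitted effect of over 50% in size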
# DT40 TDP1 no CPT: qHTS for Inhibitors of human tyrosyl-DNA phosphodiesterase 1 (TDP1): qHTS in cells in absence of CPT; DT40 Tdp1-/- hTDP1 cells, no CPT, ATP luminescence, 48 h; Potency, µM (series often up to 46.2 µM), most hits filed as inhibitors; 420,000 compounds, 15% hits; AID 686978, 2013; further: nearly all actives have a fitted effect of over 55% in size
#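 Chicken DT40 Tdp1-/- cells stably complemented with human TDP1 were seeded at 400 cells/well with DMSO in place of 20 nM camptothecin. After compound pinning, cells grew at least 48 hr at 37 °C; viability read by CellTiter-Glo luminescence.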
# RORg inh: qHTS for inhibitors of ROR gamma transcriptional activity | Drosophila S2 Gal4-RORgamma UAS-luciferase reporter, 20 h | Potency, µM (titrated, usually from 53.6 µM), hits mostly inhibitors | 310,000 compounds, 5.4% hits; further: nearly all actives have a fitted effect of over 60% in size
#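 A Gal4/UAS one-hybrid system in insect cells: metallothionein-promoter Gal4–ROR gamma fusion plus Photinus luciferase reporter. Copper sulfate 700 uM final, 20 hr ambient incubation, luminescent detection after 10 min with reagent.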
# Hits are given with their value; 0 = inactive; ? = inconclusive; - = not tested or not shown. Shown are actives, neighbours in structure and some others; about 15% of the full set was active somewhere. The call rests on the fitted dose curve; in most records, active means well fitted curve in the direction sought with a large enough effect; inconclusive means small, poorly fitted or top-dose-only effect, or another doubt; inactive means no such curve, though single readings can be large; an effect the other way counts as inactive or inconclusive.
SMILES,12-LOX inh,TDP1 cell CPT,ELG1 DNA repair,Gal4-VP16 FLuc,DT40 TDP1 no CPT,RORg inh
COc1cccc(Nc2nc(-c3ccc(CNC(C)=O)s3)cs2)c1,15.8µM,-,-,-,-,-
O=C(c1ccccc1)c1ncc[nH]1,-,0,?,0,0,0
O=C(/C=C/c1ccco1)Nc1ccccc1N1CCCC1,0,?,0,0,?,?
Cc1cccc(NC(=O)CS(=O)(=O)c2nc(-c3ccccc3)cn2-c2cccc(Cl)c2)c1C,0,23.1µM,-,-,18.4µM,-
O=C1COc2ccc(C(=O)CSc3nnc(NCc4ccccc4)s3)cc2N1,0,?,0,0,13µM,0
CC(=O)/C(=C/c1ccccc1)C(=O)Nc1ccccc1C,0,?,0,?,4.6µM,?
O=c1c(N2CCN(Cc3ccccc3)CC2)csc2ccc(F)cc12,0,-,-,-,-,-
Cc1noc(C)c1S(=O)(=O)NCCc1ncc(C)n1C1CCC1,0,-,-,-,-,-
CC(=O)c1ccc(OCc2ccccc2Cl)cc1,0,-,-,-,-,-
CCCn1nc(C)cc1CN(C)C(=O)[C@@H]1CN(C(C)=O)C[C@H]1c1nc(C)no1,0,-,-,-,-,-
O=C(CSc1nnnn1-c1cccc2c1CCCC2)N1CCOCC1,0,0,0,0,0,0
CCNC(=S)NNC(=O)c1cc(-c2ccc(OC)cc2)nc2ccccc12,?,3.7µM,?,3.5µM,4.1µM,1.4µM
COc1ccccc1NS(=O)(=O)c1cccc(C(=O)N/N=C/c2ccc([N+](=O)[O-])o2)c1,0,3.66µM,?,-,2.91µM,-
COc1ccc(N(Cc2cccs2)C(=O)Nc2cccc(Cl)c2)cc1,15.8µM,?,-,-,?,-
CCCCn1c(SCC(=O)Nc2nnc(C(C)C)s2)nc2c1c(=O)n(C)c(=O)n2C,0,18µM,18µM,0,18µM,0
COc1ccccc1-c1nnc(SCC(=O)Nc2ccc(N(C)C)cc2)n1-c1ccccc1,0,-,-,-,-,-
CCc1c(C)cc(C(=O)N[C@H]2CCOC[C@H]2C2CCOCC2)c(=O)n1C,0,-,-,-,-,-
CN(Cc1ccccc1)c1ncnc2[nH]ncc12,0,?,-,-,0,-
O=C(c1cccnc1)N1CCC(Oc2cccnc2)C1 (centres undefined),0,-,-,-,-,-
C[C@@H]1CN([C@H](C)CO)S(=O)(=O)c2ccc(C#Cc3ccccc3)cc2O[C@@H]1CN(C)C(=O)CN(C)C,0,16.4µM,-,-,25.9µM,-
COc1ccc(CC(=O)N2CCN(c3nc(-c4ccc(Cl)cc4)no3)CC2)cc1OC,0,-,-,-,-,-
NC(=O)[C@@H]1C[C@H](Oc2cccnc2)CN1S(=O)(=O)c1ccccc1,0,-,-,-,-,-
COc1ccccc1-c1nnc(SCC(=O)c2ccc(C3CCCCC3)cc2)n1Cc1ccco1,0,23µM,0,0,23µM,0
CCCC(=O)NC(c1cccs1)c1cc([N+](=O)[O-])c2cccnc2c1O (centres undefined),18µM,23µM,0,4µM,13µM,5.6µM
Cc1cccc(S(=O)(=O)N(C)CC2CCOC2)c1 (centres undefined),0,-,-,-,-,-
Cn1c(=O)c2c(nc(-c3ccccc3)n2C)n(Cc2ccccc2)c1=O,0,16µM,0,0,21µM,0
COc1c(C)cnc(Cn2cnc3c(Cl)nc(N)nc32)c1C,0,-,-,-,-,-
